According to PubChem BioAssay (NCATS):
The source made the active and inactive calls. The call rests on the fitted dose curve.

experiment: Cell Proliferation Assay Versus the ED40515 IL2 Dependent ATL cell lines (AID 1053195); details: ED40515 IL2-dependent ATL cells
From the text: Adult T-cell leukemia (ATL) develops in individuals infected with human T-cell lymphotropic virus-1 (HTLV-1). Clinically, ATL is subclassified into four subtypes: smoldering, chronic, lymphomatous, and acute. Two autocrine loops (IL-2/IL-2Ralpha and IL-15/IL-15Ralpha) and one paracrine stimulation loop that involves IL-9 expression by ATL cells and IL-9Ralpha expression on monocytes are required to maintain viability and proliferation in the smoldering and chronic forms of the disease. These assays examined the differential response profiles for the MIPE library of approved and investigational drugs versus an IL2 dependent and independent matched ATL cell line, with the current submission examining the differential response profiles for drugs on an IL2 dependent matched ATL cell line.
Plate log growing ED40515 +IL2 cells: 1000cells/ well in 5uL phenol red free RPMI +5% FBS +1x p/s, Glutamine using 1536 well white griener tissue culture plates and multidrop cassette acoustic dispensing Columns 1 and 3 DMSO Columns 2 and 4, 9.2 uM Bortezomib Incubate 48 hours for celltiter glo 37C with 5%CO2 and 95% humidity with low evaporation lids Dispense 3 uL per well of cell titer glo with multidrop Incubate for 15 minutes at RT Read on VL/2 using Luminesence Wheel (Filter A)

SMILES | Potency
Cc1cc(-c2nnc3n2CCCCC3)c(C)n1-c1ccc(F)cc1 | 11.8 µM (active)
CC1(C)CNc2cc(NC(=O)c3cccnc3NCc3ccncc3)ccc21 | 23.5 µM (active)
Cc1cnc(Nc2ccc(OCCN3CCCC3)cc2)nc1Nc1cccc(S(=O)(=O)NC(C)(C)C)c1 | 20.9 µM (active)
COCC(=O)NCC=Cc1ccc2ncnc(Nc3ccc(Oc4ccc(C)nc4)c(C)c3)c2c1 | 4.69 µM (active)
CC(C)(Sc1ccc(CCN(CCCCC2CCCCC2)C(=O)NC2CCCCC2)cc1)C(=O)O | 18.7 µM (active)
COc1ccc(-c2oc3cc(OC)ccc3c2C(=O)c2ccc(C#N)cc2)cc1 | 20.9 µM (active)
CCCc1nn(C)c2c(=O)[nH]c(-c3cc(S(=O)(=O)N4CCN(C)CC4)ccc3OCC)nc12 | 37.2 µM (active)
NC(=O)C1CCCc2c1[nH]c1ccc(Cl)cc21 (stereo not given) | 33.2 µM (active)
O=C1CCCC2=C1C(c1[nH]ncc1Cl)N=C(Nc1nc3ccccc3o1)N2 (stereo not given) | 29.6 µM (active)
O=C(C1CC1)N1CC[C@@H](Cn2c(-c3ccc(-c4ccc5occc5c4)cc3)nc3cnccc32)C1 | 16.6 µM (active)
CCc1cncnc1N1CCN(Cc2nc3ccc(C(F)(F)F)cc3[nH]2)CC1 | 1.18 µM (active)
NC(=O)c1ccc(I)c([N+](=O)[O-])c1 | 37.2 µM (active)
Cc1cc(-c2ccc(CC(=O)Nc3ccc(-c4cccnc4)cc3)cc2)ccn1 | 4.18 µM (active)
Cc1cccc(-c2nn(C(=S)Nc3ccccc3)cc2-c2ccnc3ccccc23)n1 | 2.35 µM (active)
Fc1ccc(Cl)cc1-c1nc(Nc2ccncc2)c2nccnc2n1 | 13.2 µM (active)
CC(=O)NC(C)c1ccc(Oc2ccc(OC(C)C)cc2)cc1 (stereo not given) | 13.2 µM (active)
COc1ccc(COc2cc3oc(=O)c4cc(C(C)O)ccc4c3cc2OC)cc1 (stereo not given) | 18.7 µM (active)
CN(C)c1ccc(Nc2nc(N)n(C(=O)c3c(F)cccc3F)n2)cc1 | 0.743 µM (active)
COc1cc(Nc2ncc3c(n2)-c2ccc(Cl)cc2C(c2c(F)cccc2OC)=NC3)ccc1C(=O)O | 0.0066 µM (active)
C[C@H](NC(=O)Cc1cc(F)cc(F)c1)C(=O)N[C@@H]1C(=O)N(C)c2ccccc2-c2ccccc21 | 20.9 µM (active)

SMILES | Potency
Cc1n[nH]c(C)c1Cc1sc2c(c1C(=O)N1C[C@H](O)CO1)c(=O)n(C)c(=O)n2CC(C)C | 0.0019 µM (active)
CC1(C)Cc2c(-c3ccccc3)c(-c3ccc(Cl)cc3)c(CC(=O)O)n2C1 | 5.26 µM (active)
Nc1cccc(S(=O)(=O)N2CCCN(S(=O)(=O)c3ccc4c(c3)OCCO4)CC2)c1 | 16.6 µM (active)
CN[C@@H](C)C(=O)N[C@H]1CCCC[C@H]2CC[C@@H](C(=O)N[C@@H](c3ccccc3)c3cn(CCCCc4ccc(CCCCn5cc([C@@H](NC(=O)[C@@H]6CC[C@@H]7CCCC[C@H](NC(=O)[C@H](C)NC)C(=O)N76)c6ccccc6)nn5)cc4)nn3)N2C1=O | 23.5 µM (active)
O=C(O)[C@@H](c1ccc(OCc2ccc3ccccc3n2)cc1)C1CCCC1 | 26.4 µM (active)
CCC(C)N(C)C(=O)c1cc2ccccc2c(-c2ccccc2Cl)n1 (stereo not given) | 11.8 µM (active)
Cc1cc(Nc2nc(N[C@@H](C)c3ncc(F)cn3)ncc2Cl)n[nH]1 | 0.662 µM (active)
Cc1c(CN2CCN(C(=O)C(C)C)CC2)sc2c(N3CCOCC3)nc(-c3cnc(N)nc3)nc12 | 1.66 µM (active)
O=C(Nc1ccc(F)c(C(F)(F)F)c1)Nc1nnc(-c2ccncc2)s1 | 0.935 µM (active)
C[C@]12CCC(=O)C=C1CC[C@@H]1[C@@H]2[C@@H](O)C[C@@]2(C)[C@H]1CC[C@]2(O)C(=O)CO | 14.8 µM (active)
O=c1ncn2nc(Sc3ccc(F)cc3F)ccc2c1-c1c(Cl)cccc1Cl | 16.6 µM (active)
OCCn1cc(-c2cnc3nnn(Cc4ccc5ncccc5c4)c3n2)cn1 | 18.7 µM (active)
C[C@@H]1CN(Cc2ccc(F)cc2)[C@@H](C)CN1C(=O)c1cc2c(C(=O)C(=O)N(C)C)cn(C)c2cc1Cl | 16.6 µM (active)
COc1cccc2cc(-c3nc(C4CCC(C(=O)O)CC4)n4ncnc(N)c34)[nH]c12 (stereo not given) | 4.18 µM (active)
COc1cc2c(cc1OC)CN(CCc1ccc(NC(=O)c3cccc4c(=O)c5cccc(OC)c5[nH]c34)cc1)CC2 | 16.6 µM (active)
COc1ccc(-c2ccc3c(N4CCOCC4)nc(N4C[C@@H](C)O[C@@H](C)C4)nc3n2)cc1CO | 1.48 µM (active)
O=c1[nH]c(-c2ccc(C(F)(F)F)cc2)nc2c1CSCC2 | 26.4 µM (active)
CNC(=O)c1ccc(C)c(-n2c(C)cc(OCc3ccc(F)cc3F)c(Br)c2=O)c1 | 5.9 µM (active)
CCC(C)n1ncn(-c2ccc(N3CCN(c4ccc(OC[C@H]5CO[C@](Cn6cncn6)(c6ccc(Cl)cc6Cl)O5)cc4)CC3)cc2)c1=O (stereo not given in full) | 1.32 µM (active)
CC(c1cc2ccccc2s1)N(O)C(N)=O (stereo not given) | 67.9 µM (active)
